This is an account of results in PubChem BioAssay AID504652 (National Center for Advancing Translational Sciences (NCATS), 2011).

Molecules are shown by their SMILES. In all, about 360,000 compounds went through this assay and about 11,000 (3.1%) were called active. The sample as a whole holds a higher share of actives than the screen did. Values without a mark were called inactive. Cut-off read from the data, not from the text of the source: active = activity change below about -30%; inactive = the rest.
% is set by controls: 0 for no effect and ±100 for the full control effect.

D(1A) dopamine receptor (Homo sapiens), sequence (P21728 whole entry, looked up): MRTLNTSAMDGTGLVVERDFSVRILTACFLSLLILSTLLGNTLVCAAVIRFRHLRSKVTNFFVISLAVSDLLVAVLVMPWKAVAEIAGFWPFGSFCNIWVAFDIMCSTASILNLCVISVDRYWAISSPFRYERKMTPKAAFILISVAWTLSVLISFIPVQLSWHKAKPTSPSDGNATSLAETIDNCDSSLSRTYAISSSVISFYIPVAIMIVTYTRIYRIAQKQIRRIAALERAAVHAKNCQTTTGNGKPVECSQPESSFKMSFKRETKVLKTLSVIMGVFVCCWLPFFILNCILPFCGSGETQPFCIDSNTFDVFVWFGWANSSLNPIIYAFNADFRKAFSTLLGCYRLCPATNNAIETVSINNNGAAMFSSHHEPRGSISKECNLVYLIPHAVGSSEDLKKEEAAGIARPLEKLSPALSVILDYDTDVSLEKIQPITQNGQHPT

This assay has as its target D(1A) dopamine receptor (Homo sapiens) (UniProt P21728). Nature of the assay: Antagonist of Human D 1 Dopamine Receptor: qHTS. The settings on record: HEK293 TREx D1 cells, calcium flux, dopamine EC80; at 10 µM; hits give low values. The source says: Dopamine receptors (DARs) are involved in the etiology and/or therapy of a number of neuropsychiatric and endocrine disorders. For instance, all receptor-based antiparkinsonian drugs work via stimulating the […] DAR subtype whereas all FDA-approved antipsychotic agents are antagonists of this receptor. […] There are three different types of allosteric modulators that we are seeking, two of which will stimulate or augment receptor signaling, allosteric agonists and potentiators, while the third, allosteric antagonists, will attenuate receptor signaling. The present primary screening assay measures compound antagonism after an EC80 addition of dopamine by tracking calcium flux in a […], inducible Hek293 Trex D1 cell line. NIH Chemical Genomics Center [NCGC] NIH Molecular Libraries Probe Centers Network [MLPCN] MLPCN Grant: NS064831-01 Assay Submitter (PI): David Sibley
Freshly passaged cells are plated in 1536 well black, clear bottom plates at a density of 4000 cells/well in 3 ul of complete media containing 1x tetracycline inducer. After an overnight incubation at 30 C in 5% CO2, cells are loaded with 2 ul of the no wash Calcium Assay Kit (ABD Bioquest) and incubated at room temperature for 30 to 90 minutes. Agonist read: A 10 cycle (1 second/cycle) baseline measurement is taken and then the FDSS online 1536 pintool delivers 23 nl of compound library (as well as dopamine controls) to the plate. The plate is measured for kinetically at 1 cycle/sec for 180 seconds. Following the 180 second read, 1 ul of an EC80 (negative modulation assay) is delivered by an onboard pipette head. Measurements are taken kinetically for an additional 180 seconds.
A general note: Quantitative high-throughput screening tests each substance at several concentrations.
Turning to `CCN(CC(=O)NCc1cccs1)C(=O)c1ccc(OC)c(S(=O)(=O)N2CCOCC2)c1`, the activity change, negative = inhibition is 2.75%.

With `Cc1cccc(NC(=O)CSc2nc3c([nH]c4ccccc43)c(=O)n2-c2cc(C)cc(C)c2)c1`, the activity change, negative = inhibition is 23.9%.

On to `CCOC(=O)C1CCCN(C(=O)c2ccc(-n3ccc4ccccc43)s2)C1` (stereo unspecified), for which the activity change, negative = inhibition is -9.46%.

Turning to `COc1ccc(Cl)cc1NC(=O)CCC(=O)c1ccc(C)cc1`, the activity change, negative = inhibition is 0.782%.

On to `O=C(/C=C/c1ccc(Cl)cc1)N1CCN(c2ccccc2[N+](=O)[O-])CC1`, for which the activity change, negative = inhibition was -7.39%.

Consider `Cc1cc(C)cc(NC(c2nnc(-c3cccc(F)c3)o2)c2ccc(F)cc2Cl)c1` (stereo unspecified), for which the activity change, negative = inhibition was 12.4%.

`Cc1ccc2nc(-c3ccc(SCC(=O)Nc4cc(C)on4)nc3)[nH]c2c1`: the activity change, negative = inhibition is -40.5% (active).

As to `OCCC1CN(Cc2cccc(O)c2)CCN1CCc1ccccc1` (stereo unspecified), the activity change, negative = inhibition was -42.3% (active).

Take `CCC(=O)N1CCc2cc(Br)cc(S(=O)(=O)CCC(=O)N3CCN(c4ccc(F)cc4)CC3)c21`: the activity change, negative = inhibition was -13.8%.

As for `COc1ccccc1CNC(=O)C(Cc1ccccc1)NS(=O)(=O)c1ccc2c(c1)oc(=O)n2C` (stereo unspecified), the activity change, negative = inhibition was 3.15%.

`CCOCCc1nn2c(=O)cc(COC(=O)CNC(=O)c3ccc(C(C)(C)C)cc3)nc2s1`: the activity change, negative = inhibition is -0.812%.

Turning to `O=C(CCc1nc(CN2CCN(S(=O)(=O)c3ccc(Cl)cc3)CC2)no1)N1CCCCC1`, the activity change, negative = inhibition is -4.7%.

Regarding `Cc1ccc(NC(=O)N2CCC(c3nc4c(nnn4Cc4c(F)cccc4Cl)c(=O)[nH]3)CC2)cc1`, the activity change, negative = inhibition was -40.8% (active).

Turning to `CSc1ccccc1OCc1cc(C(=O)N(C)CCc2c(C)n[nH]c2C)no1`, the activity change, negative = inhibition was -4.34%.

On to `Cc1cccc(N2CCN(c3ccc(C(=O)O)cc3NC(=O)c3ccccc3F)CC2C)c1` (stereo unspecified), for which the activity change, negative = inhibition was 20.1%.

As to `O=C(Cc1csc(Nc2nc(=S)[nH]c3ccccc23)n1)NCCCN1CCN(c2cccc(Cl)c2)CC1`, the activity change, negative = inhibition is -56.6% (active).

Consider `Cn1cc(S(=O)(=O)Nc2ccc(Cl)cc2Cl)c(=O)n(C)c1=O`, for which the activity change, negative = inhibition was 1.88%.

Turning to `CCc1ccc(Sc2cc(C(=O)NCCCOC(C)C)c3ccccc3n2)cc1`, the activity change, negative = inhibition is 9.99%.

`N#CC1(NC(=O)COC(=O)CCN=C2NS(=O)(=O)c3ccccc32)CCCCC1`: the activity change, negative = inhibition is -2.93%.

For `CCOC(=O)c1[nH]c(C)c(CCC(=O)NCc2ccccc2C)c1C`, the activity change, negative = inhibition is -16.9%.

Take `Cn1c(=O)c(=O)n(C)c2cc(S(=O)(=O)NCCc3ccccc3)ccc21`: the activity change, negative = inhibition is -4.68%.

Regarding `N#C/C(=C\c1cccnc1)C(=O)Nc1ccc(SC(F)F)cc1`, the activity change, negative = inhibition was -35.7% (active).

Regarding `CN(CC(=O)Nc1ccccc1F)S(=O)(=O)c1ccc2c(c1)c(=O)n(C)c(=O)n2C`, the activity change, negative = inhibition was 8.37%.

For the compound `O=S(=O)(Nc1ccccc1Br)c1cccs1`, the activity change, negative = inhibition was 11.5%.

Regarding `COc1ccc(C(=O)NC2CC2)cc1OC1CCN(C/C=C/c2ccccc2)CC1`, the activity change, negative = inhibition was -56.2% (active).

For the compound `CSc1ccc(CCNC(=O)c2ccc3c(c2)nc2n3CCOC2)cc1`, the activity change, negative = inhibition was 11.3%.

On to `O=C(OCC(=O)N1CCN(C(=O)c2ccco2)CC1)c1ccc(Cl)c(Cl)c1`, for which the activity change, negative = inhibition is -10.9%.

As for `Oc1ccc(-n2nnnc2SCc2c(F)cccc2Cl)cc1`, the activity change, negative = inhibition is -17.7%.

`O=[N+]([O-])/C=C/c1ccc2c(ccn2Cc2ccccc2)c1`: the activity change, negative = inhibition was -37.9% (active).

On to `Cc1cccc(OCC(=O)N(Cc2ccc(C(C)C)cc2)Cc2ccco2)c1C`, for which the activity change, negative = inhibition was -14.7%.

Turning to `COc1ccc(C(=O)NC2CC2)cc1OC1CCN(Cc2cnn(C)c2)CC1`, the activity change, negative = inhibition was -6.25%.

On to `COc1ccccc1CCNS(=O)(=O)c1cc2c3c(c1)C(C)C(=O)N3CCC2` (stereo unspecified), for which the activity change, negative = inhibition is -6.83%.

With `CCN1CCN(CC(=O)Nc2sc3c(c2C#N)CCC3)CC1`, the activity change, negative = inhibition was -11.5%.

As for `Cn1c(=O)c2c(-c3ccccc3Br)n(Cc3ccccc3)cc2n(C)c1=O`, the activity change, negative = inhibition is -11.3%.

Take `CCCC12CN3CC(C)(CN(C1)C3c1ccccc1Cl)C2=O` (stereo unspecified): the activity change, negative = inhibition is -3.8%.

As to `CCC1CCCCN1C(=O)Cn1c(=O)n(CCCCCC(=O)NCc2ccccc2)c(=O)c2sccc21` (stereo unspecified), the activity change, negative = inhibition was -26.9%.

Turning to `O=C(CCn1c(=O)c2ccccc2n(Cc2ccc(Cl)cc2)c1=O)NCc1ccc2c(c1)OCO2`, the activity change, negative = inhibition was -2.86%.

As to `S=C(Nc1ccc(Br)cc1)NC1CCN(Cc2ccccc2)CC1`, the activity change, negative = inhibition was -68.5% (active).

For `CC(=O)N1CCc2cc(Br)cc(S(=O)(=O)CCC(=O)NCCc3ccc(Cl)cc3)c21`, the activity change, negative = inhibition is -8.71%.

On to `Cc1cccc(CSc2nc3c(c(=O)n2C)SCC3)c1`, for which the activity change, negative = inhibition was -31.4% (active).

Turning to `CC(Nc1nc(C(F)(F)F)nc2ccccc12)c1cccs1` (stereo unspecified), the activity change, negative = inhibition is -20.1%.

With `O=C(COC(=O)c1cnc(Cl)c(Cl)c1)NCc1ccco1`, the activity change, negative = inhibition is -8.31%.

`Cc1ccc2oc(C(=O)Nc3ccc(S(=O)(=O)N4CCCCCC4)cc3)cc(=O)c2c1`: the activity change, negative = inhibition is -13.8%.

For `Cc1ccc(S(=O)(=O)N2CCc3cc(C(=O)Nc4ccc(Cl)cc4C)ccc32)cc1`, the activity change, negative = inhibition was 3.15%.

Consider `O=C(/C=C/c1cn(CC(O)CN2CCc3ccccc32)c2ccccc12)c1ccc(Br)cc1` (stereo unspecified), for which the activity change, negative = inhibition was -3.99%.

On to `Cc1ccc(S(=O)(=O)N2CCCc3cc(NS(=O)(=O)c4cc(C)ccc4C)ccc32)cc1`, for which the activity change, negative = inhibition is -3.71%.
